PubChem BioAssay (NCATS)
“And” between values parts separate entries of the source, which are not always exact repeats. Equal entries are not always repeated. Records with an inconclusive call do not appear. A number with no mark means an inactive call. The source made the active and inactive calls. Unless noted, the call rests on the fitted dose curve; in most records, active means well fitted curve in the direction sought with a large enough effect; inconclusive means small, poorly fitted or top-dose-only effect, or another doubt; inactive means no such curve, though single readings can be large; an effect the other way counts as inactive or inconclusive.

Assay: qHTS assay for small molecule agonists of the antioxidant response element (ARE) signaling pathway measured by Nrf2-dependant transcriptional activity - cell viability counter screen (AID 720653; active means well fitted curve in the direction sought with a large enough effect in the repeat runs; an effect the other way counts as inactive or inconclusive)
Conditions: ARE-bla HepG2 viability, CellTiter-Glo ATP luminescence, 16 h; stronger effect = lower value
How it was run: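 ARE-bla HepG2 cells (2,000/well) rested 5 hrs at 37C/5% CO2, then exposed to compounds in DMSO for 16 hrs. Viability was read in the same wells as intracellular ATP by luminescence, 30 min at room temperature after reagent addition.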
On the % scale 0 is the no-effect control and ±100 the full control effect.

SMILES	max response
C=C(CC)C(=O)c1ccc(OCC(=O)O)c(Cl)c1Cl	6.68%
CC/C(=C(/CC)c1ccc(O)cc1)c1ccc(O)cc1	6.27% and -6.2%
C[C@H]1C[C@H]2[C@@H]3CCC4=CC(=O)C=C[C@]4(C)[C@@]3(Cl)[C@@H](O)C[C@]2(C)[C@@]1(O)C(=O)CO	-20.4%
O=c1ccc2ccccc2o1	0.83% and -14.1% and -0.794%
CC(O)(P(=O)(O)O)P(=O)(O)O	-6.37%
C=CCc1ccc(O)c(OC)c1	-2.21% and -7.34%
CC(O)C(=O)O (configuration not stated)	-3.07%
CCCCCCc1ccc(O)cc1O	-0.701% and 2.74%
CN(C)/N=N/c1nc[nH]c1C(N)=O	-9.97%
Cc1cc(=O)n(-c2ccccc2)n1C	-4.23%
Nc1ccc(C(=O)O)cc1	2.28%

Assay: qHTS Assay for Identifying Gametocytocidal Compounds (AID 743244); further: potency means the concentration at half of the fitted maximal effect;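 on max response: actives lower the fluorescent signal which means gametocytes are killed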
Conditions: P. falciparum 3D7 stage III-V gametocytes, alamarBlue, 72 h; max response: stronger effect = lower value
How it was run: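 Viability read-out was resazurin reduction (alamarBlue, 24 h) measured at Ex 525/Em 598 nm. Beforehand, late-stage (III-V) 3D7 P. falciparum gametocytes at 20,000 cells/well were incubated with compound 72 h at 37C under 5% CO2.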

SMILES	max response [%]	Potency
CCCSS/C(CCO)=C(\C)N(C=O)Cc1cnc(C)nc1N	2.02	–
CN(C)CCOc1ccccc1Cc1ccccc1	-21.1	–
Cc1ccnc(NS(=O)(=O)c2ccc(N)cc2)n1	9.97	–
CC(C)=CCC1C(=O)N(c2ccccc2)N(c2ccccc2)C1=O	-12.9	–
CCN1CCN(c2cc3c(cc2F)c(=O)c(C(=O)O)cn3C2CC2)CC1	1.09	–
CC/C(=C(/CC)c1ccc(O)cc1)c1ccc(O)cc1	26.7	–
COc1cccc2c1C(=O)c1c(O)c3c(c(O)c1C2=O)C[C@@](O)(C(C)=O)C[C@@H]3O[C@H]1C[C@H](N)[C@H](O)[C@H](C)O1	–	6.31 µM (active)
CC(O)(P(=O)(O)O)P(=O)(O)O	-10.1	–
NC(CO)(CO)CO	0.227	–
CCCCN1CCCC1C(=O)Nc1c(C)cc(C)cc1C (configuration not stated)	-5.69	–
Oc1ccc(Cl)c2cccnc12	–	7.94 µM (active)
CCN(CCCc1ccccc1)CCCc1ccccc1	0.141	–
CCCCCCc1ccc(O)cc1O	3.3	–
COc1cc(-c2ccc(=O)[nH]n2)ccc1OC(F)F	-3.31	–
CC(C)(C)CC(C)(C)c1ccc(OCCOCC[N+](C)(C)Cc2ccccc2)cc1	–	8.91 µM (active)
CCCCCCCCCCCCCCCCCC(=O)OCC(O)CO (configuration not stated)	-12.5	–

SMILES	max response [%]	Potency
Cc1nc2n(c(=O)c1CCN1CCC(c3noc4cc(F)ccc34)CC1)CCC[C@H]2O	-12.7	–
CC[N+](CC)(CCNC(=O)C(=O)NCC[N+](CC)(CC)Cc1ccccc1Cl)Cc1ccccc1Cl	15.6	–
CN(C)/N=N/c1nc[nH]c1C(N)=O	5.22	–
O=C(N/N=C/c1ccccc1O)c1ccncc1	-7.05	–
Cc1cc(=O)n(-c2ccccc2)n1C	18.5	–
CC1=C(C(=O)O)N2C(=O)[C@@H](NC(=O)[C@H](N)c3ccc(O)cc3)[C@H]2SC1	17.2	–
CC(=O)OCC(=O)[C@@]12N=C(C)O[C@@H]1C[C@H]1[C@@H]3CCC4=CC(=O)C=C[C@]4(C)[C@H]3[C@@H](O)C[C@@]12C	-5.59	–
C[C@]12CC[C@@H]3c4ccc(O)cc4CC[C@H]3[C@@H]1C[C@@H](O)[C@@H]2O	5.6	–
C[n+]1c2cc(N)ccc2cc2ccc(N)cc21 (tested in a mixture with another compound)	–	7.94 µM (active)
Cc1c(F)c(N2CCNC(C)C2)cc2c1c(=O)c(C(=O)O)cn2C1CC1 (configuration not stated)	-1.28	–
CCOc1ccc(NC(=O)CC(C)O)cc1 (configuration not stated)	-2.08	–
C#C[C@]1(O)CC[C@H]2[C@@H]3CCC4=CC(=O)CC[C@@H]4[C@H]3CC[C@@]21C	8.68	–
Oc1c(Cl)cc(Cl)cc1Sc1cc(Cl)cc(Cl)c1O	20.1	–
Nc1ccc(C(=O)O)cc1	-1.31	–
c1ccc(OCc2ccc(CCCN3CCOCC3)cc2)cc1	-2.94	–
